Experimental data as given in ChEMBL document CHEMBL1201862, “PubChem BioAssay data set” (2004).
About 2,100 (0.53%) of roughly 400,000 compounds were called active. Roughly 14% stayed inconclusive and do not appear here. How the calls were made is not given here. The full list was thinned out, with actives kept by preference.

Biological target: Ataxin-2 (Homo sapiens) (UniProt Q99700)
Assay: qHTS for Inhibitors of ATXN expression.
Assay type: functional

Sequence of Ataxin-2 (Homo sapiens) (Q99700 whole entry): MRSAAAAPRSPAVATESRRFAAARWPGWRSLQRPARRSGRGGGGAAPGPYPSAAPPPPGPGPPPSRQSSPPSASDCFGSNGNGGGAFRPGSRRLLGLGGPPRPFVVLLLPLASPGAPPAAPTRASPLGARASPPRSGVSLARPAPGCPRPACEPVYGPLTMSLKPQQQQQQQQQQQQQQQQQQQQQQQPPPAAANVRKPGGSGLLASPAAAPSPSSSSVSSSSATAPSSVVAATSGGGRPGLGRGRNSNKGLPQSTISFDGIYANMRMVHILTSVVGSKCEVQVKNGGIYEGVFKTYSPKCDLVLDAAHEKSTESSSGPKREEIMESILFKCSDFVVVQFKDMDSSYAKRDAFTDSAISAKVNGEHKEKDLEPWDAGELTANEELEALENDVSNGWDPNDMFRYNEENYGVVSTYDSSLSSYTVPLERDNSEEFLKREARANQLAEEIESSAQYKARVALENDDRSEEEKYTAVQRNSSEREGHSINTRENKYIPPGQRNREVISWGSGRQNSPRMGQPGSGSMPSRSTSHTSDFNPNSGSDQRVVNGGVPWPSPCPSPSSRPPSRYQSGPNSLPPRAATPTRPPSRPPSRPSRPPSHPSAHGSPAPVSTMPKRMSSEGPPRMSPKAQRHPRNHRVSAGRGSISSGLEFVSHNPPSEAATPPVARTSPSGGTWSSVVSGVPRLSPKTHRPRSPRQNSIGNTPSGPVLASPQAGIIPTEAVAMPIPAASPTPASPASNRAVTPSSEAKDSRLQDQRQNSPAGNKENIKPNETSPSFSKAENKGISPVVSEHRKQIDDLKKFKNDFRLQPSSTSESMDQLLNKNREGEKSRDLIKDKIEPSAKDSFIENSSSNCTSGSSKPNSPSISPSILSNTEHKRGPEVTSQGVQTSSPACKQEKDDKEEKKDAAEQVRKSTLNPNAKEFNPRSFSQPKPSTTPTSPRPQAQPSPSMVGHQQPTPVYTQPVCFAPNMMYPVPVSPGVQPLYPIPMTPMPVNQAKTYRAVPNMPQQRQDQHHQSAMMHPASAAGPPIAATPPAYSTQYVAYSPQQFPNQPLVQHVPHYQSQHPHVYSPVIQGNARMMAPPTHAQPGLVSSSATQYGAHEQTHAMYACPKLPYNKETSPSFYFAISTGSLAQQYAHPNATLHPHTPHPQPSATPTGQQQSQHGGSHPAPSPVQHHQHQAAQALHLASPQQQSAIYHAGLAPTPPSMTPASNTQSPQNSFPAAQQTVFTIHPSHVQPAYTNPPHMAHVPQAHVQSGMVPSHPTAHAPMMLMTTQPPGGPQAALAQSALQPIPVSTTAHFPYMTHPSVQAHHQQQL

Structure (SMILES) | Potency
Nc1c(C(=O)Nc2ccccc2)sc2nc(-c3ccco3)ccc12 | inactive
O=C(c1cnn(-c2ccc(Cl)cc2)c1)c1ccccc1O | inactive
CC(=O)c1ccccc1NC(=O)COC(=O)c1cc[n+]([O-])cc1 | inactive
COc1ccc(CC(N)c2csc(NC(=O)Nc3ccccc3-c3ccccc3)n2)cc1 (stereo not drawn) | 39.8 µM (active)
O=C(Nc1ccc(F)cc1)c1nc(S(=O)(=O)Cc2ccccc2)ncc1Cl | 25.1 µM (active)
COc1cc(C(=O)NCCNc2nc3ccc(C)cc3cc2C#N)cc(OC)c1OC | inactive
CS(=O)(=O)c1nc(-c2ccccc2)cc(C(F)(F)F)n1 | 35.5 µM (active)
O=[N+]([O-])c1cc(/C=N/N=C(/Nc2ccccn2)c2ccccn2)ccc1O | 2.67 µM (active)
CC1=C(C)C(=O)N(C(C)CCc2ccccc2)C1=O (stereo not drawn) | inactive
CCCc1ccc(C(=O)NNc2cc(Cl)ccc2Cl)cc1 | inactive
O=C(Cc1cc(=O)oc2cc(O)ccc12)NCC1CCC(C(=O)O)CC1 (stereo not drawn) | inactive
CN1CCN(CCOCCOc2c(Cl)cc(Cl)cc2Cl)CC1 | inactive
COc1ccccc1CNc1nc(NCC2CC2)nc2ccsc12 | 15.8 µM (active)
O=C(N/N=C\c1cc(Br)ccc1O)c1ccc(S(=O)(=O)N2CCCCC2)cc1 | inactive
COc1ccc2c(c1)/C(=C\c1cccc(/C=C3/C(=O)Nc4ccc(OC)cc43)n1)C(=O)N2 | 0.891 µM (active)
COc1ccc2c(c1)C(=NN)c1cc(OC)ccc1-2 | 31.6 µM (active)
CCN1CCN(Cc2c(O)ccc3c2O/C(=C\c2ccc(C)cc2)C3=O)CC1 | inactive

Structure (SMILES) | Potency
O=C(Nc1nc2ccc([N+](=O)[O-])cc2s1)c1ccc(S(=O)(=O)N2CCCc3ccccc32)cc1 | inactive
COc1ccccc1-n1c([S-])c(C(=O)Nc2ccccc2C(F)(F)F)[n+]2ccc(C(=O)NCCO)cc12 | inactive
CCc1nnc(N/C=C2/C(=O)N(c3ccc(Cl)cn3)C(=O)c3ccccc32)s1 | inactive
O=[N+]([O-])c1ccc(N(c2ccccc2)c2ccccc2)cc1 | inactive
Cc1cccc(COC[C@H](CC(C)C)N2CCN(C(=O)c3ccc(C(F)(F)F)cc3)CCC2=O)c1 | 35.5 µM (active)
Cc1cccc(Nc2nc(-c3ccccc3)c(C(=O)Nc3cccnc3)s2)c1 | inactive
CC(=O)c1ccc(NC(=O)COC(=O)C2CC3C=CC2C3)cc1 (stereo not drawn) | inactive
Cc1nc(Cl)c(C(=O)NCc2ccccc2)c(C)c1Cl | inactive
N=c1c(C(=O)NCC2CCCO2)cc2c(=O)n3ccccc3nc2n1Cc1ccc(Cl)cc1 (stereo not drawn) | inactive
CCCCCCCNC(=O)C1(CC2CC(c3cccc(Br)c3)=NO2)CCNCC1 (stereo not drawn) | 31.6 µM (active)
CCCCCc1c(-c2ccccc2OC)ncn1CCc1ccccc1OC | 31.6 µM (active)
O=C(O)c1cc(Sc2ccc(Br)cc2)nc2ccccc12 | inactive
Nc1cccc2c1C(=O)N(Cc1cccc(Cl)c1)C2=O | inactive
Cc1cc(=O)oc2c(CN3CCCC3)c(O)c(Cl)cc12 | inactive
CCn1c(=N)c(C(=O)NC2CCCC2)cc2c(=O)n3ccccc3nc21 | inactive
CCOc1ccc(CN2CCCC(N3CCN(c4ccc(OC)cc4)CC3)C2)cc1 (stereo not drawn) | inactive
